Results: PubChem BioAssay

Test: CREB reporter modulators under forskolin, primary screen, cell-based, PC12, CRE-LacZ reporter, forskolin-stimulated (AID 1146);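 further: PC12 cells with 6xCRE LacZ reporter stimulated by forskolin 10 µM; beta-galactosidase reporter signal reflecting CREB driven transcription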
Settings: luminescence, 4.5 h, higher = more signal, called active from +8 up or from −8 down

z-score, inactive:
COCCOC(=O)N1C(=O)[C@@]2(c3ccccc31)[C@H](c1ccc(OCCO)cc1)N1[C@H](c3ccccc3)[C@H](c3ccccc3)OC(=O)[C@H]1[C@@H]2C(=O)N1CCCCCCC1 3.39
CCCCCN1CC=CC23O[C@@H]4/C=C\CCC(C)OC(=O)C4[C@H]2C(=O)N(CCCCCCO)[C@@H]3C1=O (stereo not given in full) 0.938
COCCOC(=O)N1C(=O)[C@@]2(c3ccccc31)[C@H](c1ccccc1OCCO)N1[C@H](c3ccccc3)[C@H](c3ccccc3)OC(=O)[C@H]1[C@@H]2C(=O)N1CCCCCCC1 4.93
C=C[C@@H](OC)[C@H](OC(=O)Nc1ccc(SC)cc1)c1ccc(OCCO)cc1 0.136
COC(=O)[C@@]1(Cc2ccc(F)cc2)[C@H]2c3cc(C(=O)N(C)C)n(Cc4c(CO)[nH]cc(C)c4=O)c3C[C@H]2CN1C(=O)c1ccccc1 1.15
Cc1ccccc1C(O)C1C=CC2C(=O)N(c3ccccc3)C(=O)C2N1Nc1ccc([N+](=O)[O-])cc1 (stereo not given) 0.598
COc1cc(NN2C(C(O)c3cc(OC)c(OC)c(OC)c3)C=CC3C(=O)N(c4ccccc4)C(=O)C32)cc(OC)c1OC (stereo not given) -0.0967
C=CCC(OC(C)=O)[C@@H]1[C@@H](N(Cc2cccc3ccccc23)C(=O)c2cccc3ccccc23)c2cc(OCCCO)ccc2N1C(=O)c1ccc2ccccc2c1 (stereo not given in full) 1.03
COC(=O)[C@@]1(Cc2ccccc2)[C@H]2c3cc(C(=O)N4CCCC4)n(CCSCCO)c3C[C@H]2CN1C(=O)c1ccccc1 2.14
Cc1cccc([C@H]2C[C@H]3C(I)=C[C@@H]2C(=O)[C@]32CO2)c1 1.56
O=C1C2C=CC(C(O)C=Cc3ccc([N+](=O)[O-])cc3)N(Nc3ccccc3)C2C(=O)N1c1ccccc1 (stereo not given) -0.148
CC(=O)NCCCC[C@@H]1NC(=O)[C@H]2C[C@@H](C(=O)NCCCCCNC(=O)CS)[C@@H](c3cccc(OCCO)c3)N2C1=O 0.908
C=C[C@H](C)[C@H](OC(=O)Nc1ccc(OC)cc1)c1ccc(OCCO)cc1 0.0618
CCOC(=O)C[C@H]1[C@H](OC(=O)c2ccc(C(=O)c3ccccc3)cc2)[C@@H](NC(=O)CC(C)C)c2cc(OCCCO)ccc2N1C(=O)Cc1ccc(OC)cc1 -0.117
Cc1ccccc1C(O)C1C=CC2C(=O)NC(=O)C2N1Nc1ccc(Cl)cc1Cl (stereo not given) -0.569
COc1cc2c(cc1O)C(c1ccc(CN3CCCC3)cc1)N(C)CC2 (stereo not given) -0.0347
COc1ccc([Si](C)(C)[C@@H]2[C@@H](CCn3cc([C@H](O)c4ccccc4)nn3)O[C@]3(C(=O)N(Cc4cccc(N5C(=O)c6cccc7cccc5c67)c4)c4ccccc43)[C@H]2C)cc1 0.471
CC(C)(C)OC(=O)CC[C@]1(C(=O)N2CCCCC2)COC(c2ccc(OCCCO)cc2)=N1 0.238
COCCOC(=O)N1C(=O)[C@@]2(c3cc(C#CC4=CCCCC4)ccc31)[C@H](c1ccc(O)cc1)N1[C@H](c3ccccc3)[C@H](c3ccccc3)OC(=O)[C@H]1[C@@H]2C(=O)NC[C@H](O)c1ccccc1 -0.369
CN(C)CCCCCCNC(=O)[C@@H]1C[C@@H]2C(=O)N[C@@H](CCCCN)C(=O)N2[C@@H]1c1ccc(O)cc1 -0.643
Cc1ccc(N2C(=O)c3ccccc3[C@](C)(C(=O)NCc3ccccc3)[C@@H]2c2ccc(CO)cc2)nc1 -1.32
C=C[C@@H](C)[C@@H](OC(=O)Nc1ccc(SC)cc1)c1ccc(OCCO)cc1 -0.162
C=C(/C(=C/C[C@@H](OC(=O)c1ccncc1)c1cccc(OCCO)c1)c1cnc2ccccc2c1)C(C)C 0.628
O=c1cccc(-c2ccco2)o1 0.57
O=C1C2C=CC(C(O)c3cc(C(F)(F)F)cc(C(F)(F)F)c3)N(Nc3ccccc3F)C2C(=O)N1c1ccccc1 (stereo not given) -0.0442
O=C(N1CCOCC1)[C@@]1(CCS(=O)(=O)c2ccccc2)N=C(c2ccc(OCCCO)cc2)O[C@H]1c1ccccc1 -0.0526
COCCCNC(=O)[C@@]1(Sc2ccc(C)cc2)CC(=O)N(C(C)C)[C@@H]1c1ccc(CO)cc1I 1.35
C=C(C)[C@@H]1CC=C(C(O)C2C=CC3C(=O)N(c4ccccc4)C(=O)C3N2Nc2ccc(C#N)cc2)CC1 (stereo not given in full) -0.345
C=C(COC)/C(=C/C[C@@H](OC(=O)c1ccncc1)c1ccccc1OCCO)c1cc(C(=O)OC)ccc1OC 3.84
CC(C)C[C@@H]1NC(=O)[C@@H]2C[C@H](C(=O)NCCCCCC[N+](C)(C)C)[C@H](c3cccc(OCCO)c3)N2C1=O -0.153
O=C1C2C=CC(C(O)c3ccco3)N(Nc3ccccc3)C2C(=O)N1c1ccccc1 (stereo not given) 0.621
CCOC(=O)C[C@H]1[C@H](OC(=O)c2ccc(-c3ccccc3)cc2)[C@@H](NC(=O)Cc2ccc(OC)cc2)c2cc(OCCCO)ccc2N1C(=O)Cc1ccc(OC)cc1 -0.834
CCOC(=O)C1=CC[C@@H](c2ccccc2)N(S(=O)(=O)c2ccc(C)cc2)[C@H]1c1cccc(OC)c1 0.576
CN1C=C(C(=O)OCCS(C)(=O)=O)C(C(=O)OCCS(C)(=O)=O)=CC(c2ccc(CO)cc2)=CC1c1cccs1 (stereo not given) -1.45
COC(=O)C(CC#Cc1ccc2c(c1)[C@]1(C(=O)N2)[C@H](c2ccc(OCCO)cc2)N2[C@H](c3ccccc3)[C@H](c3ccccc3)OC(=O)[C@H]2[C@@H]1C(=O)N1CCN(c2ncccn2)CC1)C(=O)OC 1.27
